D1 ag: Allosteric Agonists of the Human D1 Dopamine Receptor: qHTS | D(1A) dopamine receptor (Homo sapiens), P21728 | HEK293 T-REx D1 cells, calcium flux, agonist mode | activation, % at 2 µM | 1% of 360,000 active | AID 504660, 2011; in the data active = activation above about 30%
Target sequence (P21728 whole entry, looked up): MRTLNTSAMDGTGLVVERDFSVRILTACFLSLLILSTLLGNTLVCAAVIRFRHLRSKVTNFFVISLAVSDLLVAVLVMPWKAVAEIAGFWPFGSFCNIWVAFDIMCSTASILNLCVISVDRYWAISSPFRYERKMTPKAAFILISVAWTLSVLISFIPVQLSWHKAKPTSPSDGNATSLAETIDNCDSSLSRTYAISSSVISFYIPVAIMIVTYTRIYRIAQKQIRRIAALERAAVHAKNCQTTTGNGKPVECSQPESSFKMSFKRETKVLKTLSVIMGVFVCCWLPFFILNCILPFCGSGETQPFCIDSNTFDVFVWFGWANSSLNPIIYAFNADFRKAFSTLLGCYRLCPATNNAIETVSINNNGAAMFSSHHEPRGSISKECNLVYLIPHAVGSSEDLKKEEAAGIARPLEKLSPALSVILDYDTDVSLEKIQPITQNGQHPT
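Inducible HEK293 T-REx D1 cells, force-coupled to calcium signalling, were plated at 4000 cells/well with tetracycline and held overnight at 30 C. After no-wash calcium dye loading, compound-evoked calcium rise over 180 s flagged agonists.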
D1 antag: Antagonist of Human D 1 Dopamine Receptor: qHTS | activity change, negative = inhibition, % at 10 µM | AID 504652, 2011 | D(1A) dopamine receptor (Homo sapiens), P21728 | 3.2% of 360,000 active | HEK293 TREx D1 cells, calcium flux, dopamine EC80; hits give low values; in the data active = activity change below about -30%
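HEK293 T-REx cells expressing inducible, force-coupled D1 receptor; no-wash Ca dye, 30–90 min RT. Cmpd → 180 s read at 1 Hz → EC80 DA → 180 s read.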
TRHR agonist-1: qHTS for Small Molecule Agonists and Allosteric Enhancers of Human TRH Receptor: Primary Screen for Agonists; Thyrotropin-releasing hormone receptor (Homo sapiens), P34981; TRHR cells, calcium flux fluo-8, FDSS agonist mode; activation, % at 2 µM; 0.18% of 360,000 active; in the data active = activation above about 30%
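Steps: seed TRHR cells overnight; add fluo-8 no-wash Ca dye, RT 30 min–1.5 h; record 10 s baseline; pin-transfer compounds; monitor fluorescence 1 cycle/s for the agonist window. Calcium increases flag candidate agonists.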
TRHR enhancer-1: qHTS for Small Molecule Agonists and Allosteric Enhancers of Human TRH Receptor: Primary Screen for Enhancers. enhancement, % at 2 µM. Thyrotropin-releasing hormone receptor (Homo sapiens), P34981. 0.66% of 360,000 active. TRHR cells, fluo-8 calcium fluorescence, EC20 TRH enhancement; in the data active = enhancement above about 30%
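Enhancer read-out: after compound pinning and an initial kinetic agonist-mode read, an EC20 of TRH (10 nM final) was injected and fluo-8 calcium signal (Ex 480/Em 530) followed at 1 s/cycle for 100 cycles in TRHR-expressing cells.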
D1 potentiator: Potentiators of Human D1 Dopamine Receptor: qHTS; HEK293 TREx D1 cells, calcium flux, dopamine EC20 potentiation; potentiation, % at 10 µM; 0.036% of 360,000 active; AID 504651, 2011; in the data active = potentiation above about 30%
TRHR enhancer-2: qHTS for Small Molecule Agonists and Allosteric Enhancers of Human TRH Receptor: Confirmation Screen for Enhancers; TRH receptor cell assay, enhancer confirmation qHTS; 970 tested, under 10 active; AID 493076, 2011; shares compounds with TRHR enhancer-1; activity change, negative = inhibition, % at 46.1 µM;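 also: compound effect scored on response to added TRH at EC20 of 10 nM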
TRHR agonist-2: qHTS for Small Molecule Agonists and Allosteric Enhancers of Human TRH Receptor: Confirmation Screen for Agonists | TRHR-expressing cells, agonist activation read-out | 8% of 970 active | shares compounds with TRHR enhancer-1 | AID 493078, 2011 | Potency, µM (highest dose often 46.1 µM), hits mostly activators; also: nearly all actives have a fitted effect of over 75% in size
Each line names hits and unclear results; the compound was inactive in the other large screens (follow-up assays come after a bar, where shown). Compounds with a hit are over-represented: about 4.7% of the library has one in this group of screens. Unless noted, calls follow the shape of the dose curve; as a rule, active = well fitted curve in the direction sought with a large enough effect; inconclusive = small, poorly fitted or top-dose-only effect, or another doubt; inactive = no such curve, though single readings can be large; an effect the other way counts as inactive or inconclusive.

Oc1c(/C=N/c2ccccn2)sc2ccccc12	TRHR enhancer-1 41.0 | TRHR enhancer-2 inactive | TRHR agonist-2 inconclusive
Cc1cc(C)n(-c2nc3nonc3nc2-n2nc(C)cc2C)n1	TRHR enhancer-1 54.2 | TRHR enhancer-2 inactive | TRHR agonist-2 inactive
COc1ccc(-c2cc(C(F)(F)F)nc(SCC(=O)NCc3ccc(Cl)cc3)n2)cc1	TRHR enhancer-1 59.7 | TRHR enhancer-2 inactive | TRHR agonist-2 inactive
CCCCC(=O)Nc1ccc(C(=O)NCCc2ccccc2)cc1	none
CCc1ccc(NC(=O)Cn2c(=O)n(Cc3ccco3)c(=O)c3oc4ccccc4c32)cc1	none
CCOc1ccc(C(=O)Nc2c3c(nn2-c2ccc(C)cc2)CS(=O)C3)cc1OCC (stereo not drawn)	TRHR enhancer-1 42.4 | TRHR enhancer-2 inactive | TRHR agonist-2 inactive
Cc1csc(C(=O)O)c1NC(=O)c1c(Cl)cccc1Cl	none
CN(Cc1ccccc1O)CC1CCCN(CCc2ccc(Cl)cc2)C1 (stereo not drawn)	none
COc1cccc(NC(=O)CN2C(=O)NC(C)(CC(C)C)C2=O)c1 (stereo not drawn)	TRHR enhancer-1 52 | TRHR enhancer-2 inactive | TRHR agonist-2 inactive
Cc1cc(C)c(C(=O)N2CCCC(Nc3ccc(F)cc3)C2)o1 (stereo not drawn)	none
COc1ccc(C(=O)Oc2ccc(/C=N/NC(=O)c3ccccc3OC)cc2[N+](=O)[O-])cc1	TRHR enhancer-1 51 | TRHR enhancer-2 inactive | TRHR agonist-2 inactive
NS(=O)(=O)c1ccc(Nc2nc(-c3ccc4ccccc4c3)cs2)cc1	none
O=C(CNC(=O)c1ccccc1)NC1(C(=O)NC2CCCCC2)CCCCC1	TRHR enhancer-1 53.4 | TRHR enhancer-2 inactive | TRHR agonist-2 inactive
CC(=O)Nc1ccc(NC(=O)C(C)OC(=O)c2cc(S(=O)(=O)N3CCOCC3)ccc2Cl)cc1 (stereo not drawn)	none
O=C(COC(=O)c1ccccc1)Nc1cc(S(=O)(=O)N2CCCCCC2)ccc1Cl	none
Cc1cc(C(=O)Nc2cc(Br)ccc2O)on1	none
Cc1onc(-c2c(Cl)cccc2Cl)c1C(=O)NCCc1ccncc1	none
O=C(Nc1ccc(Br)cc1)c1ccc(Cl)c(S(=O)(=O)N2CCCCCC2)c1	none
C=CCn1c(=O)n(C(=O)OCC)c2cc(Br)ccc21	TRHR enhancer-1 66.0 | TRHR enhancer-2 inactive | TRHR agonist-2 inactive
Cc1ccccc1NC(=S)N(CCN(C)C)C(C)c1cccnc1 (stereo not drawn)	TRHR enhancer-1 43.1 | TRHR enhancer-2 inactive | TRHR agonist-2 inactive
Cc1ccc(-c2nnc(Nc3ccc(CC(N)=O)cc3)c3ccccc23)cc1S(N)(=O)=O	TRHR enhancer-1 52 | TRHR enhancer-2 inactive | TRHR agonist-2 inactive
Cc1nc2ccc(C(=O)Nc3ccccc3Cl)cc2s1	TRHR enhancer-1 51.2 | TRHR enhancer-2 inactive | TRHR agonist-2 inactive
NC(=O)CN1CCOCCOCCN(CC(N)=O)CCOCCOCC1	TRHR enhancer-1 54.7 | TRHR enhancer-2 inconclusive | TRHR agonist-2 inactive
Cc1ccc2c(CC(=O)OCC(=O)N(CC(C)C)c3c(N)n(Cc4ccccc4)c(=O)[nH]c3=O)coc2c1	TRHR enhancer-1 49.2 | TRHR enhancer-2 inactive | TRHR agonist-2 inconclusive
COc1ccc(Cl)cc1C(=O)Nc1ccc(CN2CCCCC2)cc1	TRHR enhancer-1 64 | TRHR enhancer-2 inactive | TRHR agonist-2 inactive
O=C(NCCCN1CCOCC1)c1ccc(Br)cc1	none
CC(C)C(=O)N(Cc1ccccc1)c1ccccn1	none
COc1ccccc1NS(=O)(=O)c1cccc(C(=O)OCc2nc3ccccc3s2)c1	none
CC1=C(C(=O)Nc2cccc(Cl)c2)C2(CCCCCC2)OC1=O	none
Cc1ccc(NC(=O)C2CC(=O)N(Cc3ccccc3)C2)nc1 (stereo not drawn)	none
O=S(=O)(NCC1CCCO1)c1ccc(Cl)cc1 (stereo not drawn)	TRHR enhancer-1 46 | TRHR enhancer-2 inactive | TRHR agonist-2 inactive
Cc1ccc(CNC(=O)c2cccc3c2C(=O)c2ccc(N4CCCCC4)cc2S3(=O)=O)cc1	D1 ag 97, TRHR agonist-1 36 | TRHR enhancer-2 inactive | TRHR agonist-2 21µM
O=[N+]([O-])c1ccc(OCCCCN2CCCCC2)cc1	none
COc1cc2c(cc1OC)C(c1ccc(F)cc1)N(c1ccc(F)cc1)C(=O)C2 (stereo not drawn)	none
CC(=O)c1ccc(OCc2cc(C(=O)N3CCN(c4ccccc4)CC3C)no2)cc1 (stereo not drawn)	none
COc1ccc(Br)cc1C(=O)Nc1ccc(C(=O)NCC(C)C)cc1	TRHR enhancer-1 46 | TRHR enhancer-2 inactive | TRHR agonist-2 inactive
COCCOC(=O)C1=C(C)N(c2ccccc2)C(=O)NC1c1cccc([N+](=O)[O-])c1 (stereo not drawn)	TRHR enhancer-1 50 | TRHR enhancer-2 inactive | TRHR agonist-2 inactive
CC(=O)N1CCN(C(=O)c2ccc(Cl)c(S(=O)(=O)N3CCc4ccccc43)c2)CC1	none
CN(CCCC[C@H](CNCc1ccc(-c2ccccc2)cc1)N1C[C@H](c2ccccc2)N(CCc2ccc(Cl)c(Cl)c2)C(=O)C1=O)Cc1ccc(-c2ccccc2)cc1	none
CC1CCCN(S(=O)(=O)c2ccc(NC(=O)CCN3C(=O)c4ccccc4C3=O)cc2)C1 (stereo not drawn)	TRHR agonist-1 37.5 | TRHR enhancer-2 inactive | TRHR agonist-2 inactive
CCOC(=O)C1CCN(S(=O)(=O)c2ccc(N3CCCCS3(=O)=O)cc2)CC1	none
O=C(O)c1ccc2c(=O)n3c(nc2c1)/C(=C/c1ccc(Cl)cc1Cl)CC3	none
CCCc1cc(C(=O)Nc2cccc3ccccc23)n(C)n1	none
COc1ccccc1-n1nnnc1SCC(=O)Nc1ccccc1	TRHR enhancer-1 56.4 | TRHR enhancer-2 inactive | TRHR agonist-2 inactive
COc1cccc(-n2nc(C(N)=O)c(O)cc2=O)c1	none
CCN1C(=O)N/C(=C/c2ccc(Sc3ccc(C)cc3)o2)C1=O	TRHR enhancer-1 54 | TRHR enhancer-2 inactive | TRHR agonist-2 inactive
CCc1ccc(N2CCN(CCNC(=O)Nc3ccc(OC)cc3)CC2)cc1	none
Cc1ccc(S(=O)(=O)NCc2ccco2)cc1C(N)=O	none
COc1ccc(-c2cc(C)no2)cc1S(=O)(=O)NCc1ccco1	none
COc1ccccc1NS(=O)(=O)c1cccc(NC(=O)Nc2ccc(Cl)cc2)c1	none
